In PubChem BioAssay (NCI):
This is part of a sample that, as a whole, favours compounds with a hit. Of some 83,000 tested, about 20% had one in any assay.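 The endpoint reported here, percent growth, reads 100 for growth as untreated, 0 for no net growth and -100 for all cells dead.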 Active and inactive are the calls of the source. The calls were made as follows: active = growth percent below 10; inactive = the rest.

Key:
Assay in all cases: NCI-60 one-dose screen, 48 h (100 = growth as untreated, 0 = no growth, -100 = all killed)
Conditions in all cases: 10 µM unless noted
HCT-15 colon = tested on: HCT-15 colon
HT29 colon = tested on: HT29 colon
SNB-75 CNS = tested on: SNB-75 CNS
SNB-19 CNS = tested on: SNB-19 CNS
U251 CNS = tested on: U251 CNS
PC-3 prostate = tested on: PC-3 prostate
SK-MEL-5 melanoma = tested on: SK-MEL-5 melanoma
LOX IMVI melanoma = tested on: LOX IMVI melanoma
SK-MEL-28 melanoma = tested on: SK-MEL-28 melanoma
UACC-62 melanoma = tested on: UACC-62 melanoma

Measured: growth

N#Cc1c2c(nc3n[nH]c(N)c13)CCCC2
inactive: HCT-15 colon 105% | HT29 colon 104% | SNB-75 CNS 85.6% | SNB-19 CNS 112% | U251 CNS 99.3% | PC-3 prostate 109% | SK-MEL-5 melanoma 118% | LOX IMVI melanoma 102% | SK-MEL-28 melanoma 122%

CCn1cc2c(cc1=O)-c1nc3ccccc3c3ccnc(c13)C2=O
inactive: HCT-15 colon 50.2% | HT29 colon 57.3% | SNB-75 CNS 46.9% | SNB-19 CNS 37.4% | U251 CNS 44.6% | PC-3 prostate 63.5% | UACC-62 melanoma 37.9% | LOX IMVI melanoma 57% | SK-MEL-28 melanoma 72.4%

NC(=S)N/N=C/c1ccc(OCc2ccccc2)cc1
inactive: HCT-15 colon 47.8% | HT29 colon 47.7% | SNB-75 CNS 67.8% | SNB-19 CNS 73.1% | U251 CNS 71.8% | PC-3 prostate 64.2% | UACC-62 melanoma 61.8% | LOX IMVI melanoma 82.1% | SK-MEL-28 melanoma 80%

CCOC(=O)c1c2c(n3ccc(NC(=O)CCN(CC)CC)cc13)C(=O)c1ncccc1C2=O
inactive: HCT-15 colon 50.3% | HT29 colon 38.4% | SNB-75 CNS 33% | SNB-19 CNS 53.3% | U251 CNS 53.2% | PC-3 prostate 61.1% | UACC-62 melanoma 50.8% | LOX IMVI melanoma 10.3% | SK-MEL-28 melanoma 88.8%

C=C1CCC2C3(C)COC(C)(C)OC3CCC2(C)C1C/C=C1/C(=O)OCC1OC(C)=O (stereo not drawn)
active: LOX IMVI melanoma 8.63%
inactive: HCT-15 colon 33.8% | HT29 colon 18.4% | SNB-75 CNS 58% | SNB-19 CNS 110% | U251 CNS 36.7% | PC-3 prostate 56.4% | SK-MEL-5 melanoma 56.9% | SK-MEL-28 melanoma 69.6%

O=C1c2c[n+](Cc3ccccc3)ccc2-c2nc3ccccc3c3ccnc1c23
inactive: HCT-15 colon 18.6%
active: HT29 colon -25% | SNB-75 CNS -80.7% | SNB-19 CNS -72.2% | U251 CNS -77% | PC-3 prostate -7.15% | UACC-62 melanoma -58.5% | LOX IMVI melanoma -37.1% | SK-MEL-28 melanoma -34.3%

CCOC(=O)c1ccc2c(c1)nc(/C=C/c1ccc(Cl)cc1)n2-c1cc(C(C)(C)C)[nH]n1
active: SNB-75 CNS 0.573%
inactive: HCT-15 colon 35.6% | HT29 colon 57.7% | SNB-19 CNS 77.6% | U251 CNS 50.5% | PC-3 prostate 62.1% | UACC-62 melanoma 19.1% | LOX IMVI melanoma 39.9% | SK-MEL-28 melanoma 47.3%

COc1ccc(-c2c(C)noc2-c2ccc(O)cc2O)cc1
inactive: HCT-15 colon 68.8% | HT29 colon 102% | SNB-75 CNS 90.9% | SNB-19 CNS 104% | U251 CNS 93.8% | PC-3 prostate 71.8% | UACC-62 melanoma 90.7% | SK-MEL-28 melanoma 105%

O=c1[nH]c(-c2ccccn2)nc2sc3c(c12)CCCCC3
inactive: HCT-15 colon 34.3% | HT29 colon 36.9% | SNB-75 CNS 80.9% | SNB-19 CNS 46.1% | U251 CNS 17.1% | SK-MEL-5 melanoma 44.5% | UACC-62 melanoma 20.2% | SK-MEL-28 melanoma 45.2%
active: LOX IMVI melanoma 8.61%

C/C(=C(/c1ccc(O)cc1)c1ccc(OCCN(C)C)cc1)c1ccccc1
inactive: HCT-15 colon 73.9% | HT29 colon 22.1% | SNB-75 CNS 53.4% | SNB-19 CNS 96.1% | U251 CNS 70.5% | PC-3 prostate 80.3% | SK-MEL-5 melanoma 75.1% | LOX IMVI melanoma 82.8% | SK-MEL-28 melanoma 45.3%

c1ccc2sc(SCCCn3ccnc3)nc2c1
inactive: HCT-15 colon 98.3% | HT29 colon 67% | SNB-75 CNS 117% | SNB-19 CNS 94% | U251 CNS 88.2% | SK-MEL-5 melanoma 92.1% | UACC-62 melanoma 87.8% | LOX IMVI melanoma 96.5% | SK-MEL-28 melanoma 109%

Clc1ccc(-c2nnc(COc3ccccc3Cl)o2)cc1
active: SNB-75 CNS 2.45%
inactive: HCT-15 colon 81% | HT29 colon 71% | SNB-19 CNS 86.7% | U251 CNS 60.3% | SK-MEL-5 melanoma 91.4% | UACC-62 melanoma 79.7% | LOX IMVI melanoma 81.5% | SK-MEL-28 melanoma 85.1%

N#CC1=C(N)Oc2c(ccc3ccccc23)C1c1cccs1 (stereo not drawn)
inactive: HCT-15 colon 13.5% | SNB-19 CNS 49.7% | U251 CNS 13.3% | PC-3 prostate 22.5% | UACC-62 melanoma 29.3% | SK-MEL-28 melanoma 41.1%
active: HT29 colon 5.33% | SNB-75 CNS 4.67% | SK-MEL-5 melanoma -35.9%

COc1ccc(C(=O)/C=C/c2c(Cl)c3c(c(OC)c2Cl)OCC(=O)N3)cc1
active: HT29 colon 7.82% | LOX IMVI melanoma -36.1%
inactive: HCT-15 colon 20.1% | SNB-75 CNS 37% | SNB-19 CNS 59.6% | U251 CNS 17% | SK-MEL-5 melanoma 21.2% | UACC-62 melanoma 46.7% | SK-MEL-28 melanoma 48.2%

COc1ccc(C(=O)c2sc3nc4c(c(C(F)(F)F)c3c2N)CN(C(C)=O)CC4)cc1OC
inactive: HCT-15 colon 84.7% | HT29 colon 95% | SNB-75 CNS 74.6% | SNB-19 CNS 95.8% | U251 CNS 78.3% | SK-MEL-5 melanoma 77.6% | UACC-62 melanoma 83.6% | LOX IMVI melanoma 78.4% | SK-MEL-28 melanoma 93.4%

NCc1cn2cc(Cl)sc2n1
inactive: HCT-15 colon 98.6% | HT29 colon 105% | SNB-75 CNS 92.6% | SNB-19 CNS 112% | U251 CNS 93.2% | PC-3 prostate 92.3% | SK-MEL-5 melanoma 103% | UACC-62 melanoma 110% | SK-MEL-28 melanoma 104%

COc1ccccc1N1CCN(CCn2c(=O)c3c(c4ccccc4n3C)n(C)c2=O)CC1
inactive: HCT-15 colon 101% | HT29 colon 68.3% | SNB-75 CNS 107% | SNB-19 CNS 95.2% | U251 CNS 84.2% | PC-3 prostate 84.4% | SK-MEL-5 melanoma 95.8% | LOX IMVI melanoma 96.3% | SK-MEL-28 melanoma 115%

COc1cc(C2CC(=O)Nc3c2c(C)nn3-c2nc3ccccc3[nH]2)cc(OC)c1OC (stereo not drawn)
inactive: HCT-15 colon 101% | HT29 colon 109% | SNB-75 CNS 86.9% | SNB-19 CNS 93.4% | U251 CNS 102% | PC-3 prostate 75.2% | SK-MEL-5 melanoma 99.7% | UACC-62 melanoma 97.2% | SK-MEL-28 melanoma 103%

C=C1CCC2C3(C)COC(c4cccc(Cl)c4)OC3CCC2(C)C1/C=C/C1=CCOC1=O (stereo not drawn)
inactive: HCT-15 colon 59.1% | HT29 colon 56.9% | SNB-75 CNS 86.5% | SNB-19 CNS 77.3% | U251 CNS 69.4% | PC-3 prostate 44.2% | UACC-62 melanoma 62.6% | LOX IMVI melanoma 52.1% | SK-MEL-28 melanoma 78.8%

O=C(CO[N+](=O)[O-])Nc1ccc(C(=O)/C=C/c2ccc(Cl)cc2)cc1
inactive: HCT-15 colon 58.9% | SNB-75 CNS 69.7% | SNB-19 CNS 87.9% | U251 CNS 14.9% | SK-MEL-5 melanoma 54.5% | UACC-62 melanoma 49.2% | SK-MEL-28 melanoma 86.8%
active: HT29 colon -23.4% | LOX IMVI melanoma -60.9%

O=C(COCc1c(-c2ccccc2)no[n+]1[O-])Nc1ccc(C(=O)/C=C/c2ccc3c(c2)OCO3)cc1
inactive: HCT-15 colon 104% | HT29 colon 132% | SNB-75 CNS 120% | SNB-19 CNS 97.3% | U251 CNS 107% | SK-MEL-5 melanoma 94.4% | UACC-62 melanoma 97.5% | LOX IMVI melanoma 68.3% | SK-MEL-28 melanoma 112%

Cc1nn(-c2nc3ccccc3[nH]2)c2c1C(c1ccc3c(c1)OCO3)CC(=O)N2 (stereo not drawn)
inactive: HCT-15 colon 47.6% | HT29 colon 34.7% | SNB-75 CNS 39.8% | SNB-19 CNS 49% | U251 CNS 30.5% | PC-3 prostate 21.6% | SK-MEL-5 melanoma 12.4% | UACC-62 melanoma 27.3% | SK-MEL-28 melanoma 82.3%

CC/C=C\C[C@H](F)C/C=C1/C(=O)C=C[C@@H]1C/C=C\CCCC(=O)OC
active: HCT-15 colon -32.8% | HT29 colon -31% | U251 CNS 1.8% | SK-MEL-5 melanoma -81.8% | LOX IMVI melanoma -49.7% | SK-MEL-28 melanoma 9.64%
inactive: SNB-75 CNS 61.9% | SNB-19 CNS 34% | PC-3 prostate 12.9%

O=C(Nc1cccc2[nH]c(C(F)(F)F)nc12)c1ccc(Br)cc1F
inactive: HCT-15 colon 28.5% | HT29 colon 61.9% | SNB-75 CNS 60.8% | SNB-19 CNS 29.7% | U251 CNS 18.9% | LOX IMVI melanoma 35.9% | SK-MEL-28 melanoma 62.9%
active: SK-MEL-5 melanoma -32.8% | UACC-62 melanoma -1.06%

COc1cc(-c2cnc3nonc3n2)c(OC)c2c1OCO2
inactive: HCT-15 colon 87.5% | HT29 colon 104% | SNB-75 CNS 95.7% | SNB-19 CNS 108% | U251 CNS 93.5% | PC-3 prostate 76.2% | UACC-62 melanoma 106% | SK-MEL-28 melanoma 111%

N=c1c2ccccc2nc2n1CCCCC2
inactive: HCT-15 colon 110% | HT29 colon 110% | SNB-75 CNS 99.7% | SNB-19 CNS 103% | U251 CNS 101% | SK-MEL-5 melanoma 100% | UACC-62 melanoma 106% | LOX IMVI melanoma 106% | SK-MEL-28 melanoma 103%

Cn1cc(-c2csc(-c3cn(C)c4ncccc34)n2)c2ccccc21
active: HT29 colon 6.11% | SNB-75 CNS -4.48%
inactive: HCT-15 colon 26.5% | SNB-19 CNS 42.4% | U251 CNS 25.1% | PC-3 prostate 35.7% | UACC-62 melanoma 47% | LOX IMVI melanoma 36.8% | SK-MEL-28 melanoma 61.4%

O=C(NCc1cccc(C(F)(F)F)c1)[C@H](CCC(=O)N1CCN(C2CCCCC2)CC1)N1C(=O)[C@@H](N2C(=O)OC[C@@H]2c2ccccc2)[C@H]1/C(Cl)=C/c1ccccc1
active: HT29 colon 2.23% | SK-MEL-5 melanoma -59.5%
inactive: HCT-15 colon 31.8% | SNB-75 CNS 58.5% | SNB-19 CNS 39.4% | U251 CNS 28.1% | UACC-62 melanoma 60.3% | LOX IMVI melanoma 19.9% | SK-MEL-28 melanoma 18.6%

CC1=C(NCCN2CCCC2)C(=O)c2c(OCc3ccc(F)c(Cl)c3)cccc2C1=O
inactive: HCT-15 colon 49.1% | HT29 colon 20.5% | SNB-75 CNS 69.9% | SNB-19 CNS 93% | U251 CNS 57.8% | SK-MEL-5 melanoma 59% | UACC-62 melanoma 91.7% | LOX IMVI melanoma 12.9%
active: SK-MEL-28 melanoma -53.4%

COc1ccc(C(=O)c2sc3nc(-c4ccccc4OC)ccc3c2N)cc1OC
inactive: HCT-15 colon 58.5% | HT29 colon 56.2% | SNB-75 CNS 73.2% | SNB-19 CNS 78.2% | U251 CNS 63.2% | PC-3 prostate 30.9% | UACC-62 melanoma 67.8% | SK-MEL-28 melanoma 88.8%
active: SK-MEL-5 melanoma 8.53%
